Molecules are shown by their SMILES. Values joined by “and” are separate entries in the source; they are usually repeats but may differ in a detail not shown here. Equal entries are not always repeated. Hit rate of the full screen: of about 420,000 compounds, about 64,000 (15%) were called active. Entries that show only a call come without a potency. About 27% were inconclusive and are not listed. This is one part of a sample in which actives are shown more often than they occur. Values without a mark were called inactive. Calls come from the whole dose curve; as a rule, active = well fitted inhibition curve with a large enough effect; inconclusive = small, poorly fitted or top-dose-only effect; inactive = flat fitted curve, though single readings scatter.
Potency is the fitted concentration of half-maximal effect.

The test can be described thus: qHTS for Inhibitors of human tyrosyl-DNA phosphodiesterase 1 (TDP1): qHTS in cells in absence of CPT. Note: nearly all actives have a fitted effect of over 55% in size. To be noted: DT40 Tdp1-/- hTDP1 cells, no CPT, ATP luminescence, 48 h; series mostly up to 46.2 µM. The source says:
Human tyrosyl-DNA phosphodiesterase 1 (TDP1) is a novel repair gene, and we propose to use it as a new target for anticancer drug development. TDP1 is not an essential protein, but under treatment with topoisomerase I poison (camptothecin: CPT), TDP1 works as a critical factor for cell survival. To directly identify novel TDP1 inhibitors active in a cellular environment, we have knocked-out the Tdp1 gene in chicken DT40 cells (Tdp1-/-) and generated a complemented counterpart cells that contains a stable transfection of the human TDP1 gene (Tdp1-/-;hTDP1 cells). For the primary screen, Tdp1-/-;hTDP1 cells will be exposed to small molecules in the presence or absence of CPT, and their growth kinetics will be evaluated after 48 hours by measuring ATP activity. […] The hit compounds will then be evaluated in the presence or absence of CPT using Tdp1-/- cells. […] In tertiary assays, biochemical gel-based assays will be used to assess whether the hit compounds specifically target TDP1.
To this end, we have screened this cell line against the MLSMR in two primary screens. In one screen we add CPT and in the other we screen in the absence of CPT; this AID represents the screen where CPT was absent.
NIH Chemical Genomics Center [NCGC]
NIH Molecular Libraries Probe Centers Network [MLPCN]
Assay Submitter (PI): Yves Pommier, NCI
DT40-hTDP1 cells without 20 nM Camptothecin (add 20 microL of DMSO in 1 L of cell culture medium) were dispensed at 400 cells/5microL/well in tissue culture treated 1536-well white wall/solid bottom assay plates (Greiner Bio-One North America, NC, U.S.A.) using a Multidrop Combi 8 channel dispenser (Thermo Fisher, Waltham, MA, USA). 23 nL compounds and controls were transferred using the pin tool (Kalypsys, San Diego, CA, USA) to the assay plates. The assay plates were then incubated at 37 masculineC for a minimum 48 hr. Three microL of Cell Titer Glo solution was added to the plates and incubated at RT in dark for 30 min. Luminescence was read using ViewLux (Perkin Elmer) with 1 sec exposure slow speed, high gain and 2x binning.
Background: qHTS replaces the single test concentration by a dilution series.
With `COc1cc(-n2c(=S)[nH]c3ccc(C)cc3c2=O)c(Cl)cc1Cl`, the Potency was 18.4 µM (active).
On the same count and under the same terms, with `CC1=CC(=O)C2=C(C)C[C@H](O)[C@H]3[C@H](C)C(=O)O[C@@H]3C12` (stereo not given in full) the entry was “inactive”.
Still for that read-out and setting: the value for `CC[N+](C)(CC)CCC[n+]1c(-c2ccccc2)c2cc(N)ccc2c2ccc(N)cc21` was 2.58 µM (active); that for `Cc1ccsc1C(=O)C1CCCN(Cc2ccc(O)cc2)C1` (stereo not given) was “inactive”; that for `Cn1c(O)c(C=Nc2ccc3c(c2)CCC3)c(=O)n(C)c1=O` was “inactive”.
On to `CC(Cc1cccs1)NCc1ccc(Cl)cc1` (stereo not given), for which the Potency entry was “inactive”.
Still for that read-out and setting: the value for `Cc1ccc(-n2c(-c3ccc([N+](=O)[O-])cc3)nc3ccccc3c2=O)cc1` was 8.2 µM (active).
For the compound `O=C1/C(=C\c2ccc3c(c2)OCO3)N2CCC1CC2`, the Potency result was “inactive”.
On to `Nc1ccc(C(=O)N/N=C2/CN3CCC2CC3)cc1`, for which the Potency result is “inactive”.
Turning to `CC1C2Cn3c(nc4ccccc43)C1N(C)O2` (stereo not given), the Potency result was “inactive”.
For `CN(C)c1cccc(C(=O)Nc2nc3ccc(S(=O)(=O)NC(C)(C)C)cc3s2)c1`, the Potency was 11.6 µM (active).
In the case of `Cc1cccc(NC(=O)OC2CN3CCC2CC3)c1` (stereo not given), the Potency entry was “inactive”.
`O=Cc1cn(Cc2ccc(F)cc2Cl)c2ccccc12`: the Potency is 18.4 µM (active).
In the case of `C[C@@H]1C[C@@H]2O[C@H]2/C=C\C=C\C(=O)Cc2c(Cl)c(O)cc(O)c2C(=O)O1`, the Potency is 0.164 µM (active).
As to `COc1ccc(NC(=O)c2cn(CCC#N)nc2-c2ccc([N+](=O)[O-])cc2)cc1`, the Potency entry was “inactive”.
Turning to `Nc1ccc([N+](=O)[O-])cc1`, the Potency result was “inactive”.
Turning to `COC(=O)C1=C(c2ccc(OCc3ccccc3)cc2)C[C@@H]2CC[C@H]1N2C(=O)NCc1cccc(F)c1`, the Potency was 14.6 µM (active).
Regarding `Oc1cc2c(cc1CN1CCN(c3ccccc3)CC1)OCO2`, the Potency result was “inactive”.
In the case of `CC(=O)NC(=O)NC(C)Cc1ccccc1` (stereo not given), the Potency entry was “inactive”.
On the same count and under the same terms, with `CCOc1cccc(=NC2CCCCC2)c2c(C)[nH]c(C)c12` the figure was 5.8 µM (active).
With `Cc1ccc(S(=O)(=O)N(C)c2ccc(C(=O)NCC3(N(C)C)CCCCC3)cc2)cc1`, the Potency result was “inactive”.
Same read-out and setting: the value for `COc1ccc(NC(=O)N2CCC3(CC2)OCCO3)c(OC)c1` was “inactive”; that for `NS(=O)(=O)c1ccc(CCNC(=O)c2ccc(Cl)c(S(=O)(=O)N3CCCCCC3)c2)cc1` was 23.1 µM (active); that for `Fc1cccc(F)c1CN1CCN(Cc2c(F)cccc2F)CC1` was “inactive”.
On to `CN1CCN(/N=C/c2c[nH]c3ccccc23)CC1`, for which the Potency entry was “inactive”.
Still for that read-out and setting: with `O=C(/C=C/c1cccs1)c1cc(Cl)ccc1OC(=O)N1CCOCC1` the figure was 16.4 µM (active); with `C[C@@]1([C@@H](NP(=O)(c2ccccc2)c2ccccc2)c2ccccc2)C[C@H]1CCO`, 18.4 µM (active).
Take `CCC(=NCCCO)c1c(O)n(-c2ccc(OC)cc2)c(=O)[nH]c1=O`: the Potency result is “inactive”.
Still for that read-out and setting: the value for `c1cc2c(cc1[C@H]1OC[C@H]3[C@@H]1CO[C@@H]3c1ccc3c(c1)OCO3)OCO2` was “inactive”.
For the compound `CCC1(c2ccccc2)C(=O)NC(=O)N(C)C1=O` (stereo not given), the Potency entry is “inactive”.
On the same count and under the same terms, the value for `Cc1c(C(=O)O)cccc1-n1c(C)cc(/C=C2\C(=O)NC(=O)N(c3ccc4c(c3)OCO4)C2=O)c1C` was “inactive”.
The same measure, in the same setting: the value for `COc1ccc(CCn2c(O)c(C=NC3CC3)c(=O)[nH]c2=O)cc1OC` was “inactive”; that for `Cc1cc(OCc2cc(C(=O)O)oc2C)c2c3c(c(=O)oc2c1)CCCC3` was “inactive”; that for `Cn1c(O)c(C(=Nc2ccc(F)cc2)c2ccccc2)c(=O)n(C)c1=O` was 9.2 µM (active).
As to `CCN(CC)c1ccc([N+](=O)[O-])c2cccnc12`, the Potency entry is “inactive”.
Still for that read-out and setting: the value for `COc1cc(C2c3cc4c(cc3C(O)C3COC(=O)C23)OCO4)cc(OC)c1OC` (stereo not given) was 28.2 nM (active) and 73.1 nM (active); that for `Nc1ccc(Cc2ccc(N)c(Cl)c2)cc1Cl` was “inactive”.
Still for that read-out and setting: with `CCC1(C)CC(CCNCc2ccc(N(C)C)cc2)(c2ccc(F)cc2)CCO1` (stereo not given) the figure was 16.4 µM (active); with `CC(=C1C(=O)c2ccccc2C1=O)N1CCN(CCN=Cc2c(O)n(C)c(=O)n(C)c2=O)CC1`, “inactive”.
Same read-out and setting: the value for `O=c1[nH]c2ccccc2n1C1CCN(C(c2ccccc2)c2nnnn2Cc2ccccc2)CC1` (stereo not given) was 14.6 µM (active).
For the compound `Cc1cc(-c2ccc(N)c(C)c2)ccc1N`, the Potency result is “inactive”.
For the compound `N[C@H](Cc1o[nH]c(=O)c1Cl)C(=O)O`, the Potency entry was “inactive”.
Still for that read-out and setting: with `c1ccc(CCNC2CCCCCC2)cc1` the entry was “inactive”.
Still for that read-out and setting: with `COc1ccc(-c2nn(CCC#N)cc2C(=O)Nc2ccc(C(C)=O)cc2)cc1` the entry was “inactive”.
With `CN(C(=O)CSc1nc2ccc(NC(=O)COc3ccccc3)cc2s1)c1ccccc1`, the Potency is 11.6 µM (active).
The same measure, in the same setting: with `Cn1cc(C(=O)OCC(=O)N2CCCC2)c2ccccc21` the entry was “inactive”; with `C=C(C)C1(CCCC)C(=O)NC(=S)NC1=O`, “inactive”; with `CNC(=S)N/N=C1\C2CN3CCN(C2)CC1(c1ccccc1)C3`, “inactive”.
The same measure, in the same setting: the value for `O=C(O)/C=C/c1ccc2c(c1)OCO2` was “inactive”; that for `OC(CNC1CCCCC1)c1ccccc1` (stereo not given) was “inactive”.
The same measure, in the same setting: with `COC1C(O)C(C)OC(OC2CCC3(C=O)C(CCC4C3CCC3(C)C(C5=CC(=O)OC5)CCC43O)C2)C1O` (stereo not given) the figure was 0.206 µM (active); with `O=c1c2ccccc2nc(CBr)n1-c1ccc(Cl)cc1`, “inactive”; with `COc1ccc(CNC(=O)c2cc3c(-c4ccccc4F)nn(C)c3s2)c(OC)c1`, 6.51 µM (active).
`O=C(Nc1cccc(F)c1)N1CC[C@@]2(CCCN(C(=O)Oc3ccccc3)C2)C1`: the Potency entry was “inactive”.
The same measure, in the same setting: the value for `CCCCCCN=C(CC)c1c(O)n(CCCC)c(=O)[nH]c1=O` was 25.9 µM (active); that for `CCc1ccc(N(CC)C(=O)CCn2cnc3onc(-c4ccc(F)cc4)c3c2=O)cc1` was 13 µM (active).
`Cc1cccc(-n2c(O)c(/C=N/N3CCOCC3)c(=O)[nH]c2=S)c1`: the Potency result was “inactive”.
As for `CC=C(C)C(=O)OC1CCN2CC=C(COC(=O)C(O)(C(C)OC)C(C)(C)O)C12` (stereo not given), the Potency result was “inactive”.
Same read-out and setting: the value for `CN(C)P(=S)(Nc1ccccc1)C(Cl)(Cl)Cl` (stereo not given) was “inactive”.
`CCCCC/C=C\C/C=C\C/C=C\C/C=C\CCCCCC(=O)NCCO`: the activity change, negative = growth inhibition was -2.9% [at 4.12 µM].

The record behind these values is PubChem BioAssay AID686978 (National Center for Advancing Translational Sciences (NCATS), 2013).
